Reference: PubChem BioAssay AID1240 (Sanford-Burnham Center for Chemical Genomics, 2008)
About 800 (1.6%) of roughly 50,000 compounds showed an effect of 50% or more. The full list was thinned out, with strong results kept by preference.

The compounds below were run against Bcl-2-like protein 10 (Homo sapiens) (UniProt Q9HD36) (assay: Phenotype converters, Bcl-B/TR3 peptide binding displacement, primary biochemical FP (AID 1240;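 note: 0% = Bcl-B with tracer peptide and DMSO and 100% = tracer peptide lacking Bcl-B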)). Conditions: GST-Bcl-B / FITC-TR3 peptide fluorescence polarization; stronger effect = higher value; compound at 3.75 mg/L.
Sequence of Bcl-2-like protein 10 (Homo sapiens) (Q9HD36 whole entry, looked up): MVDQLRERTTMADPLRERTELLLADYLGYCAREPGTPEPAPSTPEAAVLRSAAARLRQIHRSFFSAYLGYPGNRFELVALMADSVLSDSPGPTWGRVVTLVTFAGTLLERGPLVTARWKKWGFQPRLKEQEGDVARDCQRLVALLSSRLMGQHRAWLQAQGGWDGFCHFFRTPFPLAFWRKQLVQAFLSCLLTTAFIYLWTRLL

Structure (SMILES) | displacement
O=C(NCCCc1ccccc1)c1ccccc1 | -1.3%
COc1ccc(COCC(O)CN2CC(C)OC(C)C2)cc1OC (stereo unspecified) | 4%
O/N=C/c1cn(-c2ccccc2)nc1-c1ccccc1 | 10%
Cc1cc(-c2ccc(C=C3C(=O)NC(=S)NC3=O)o2)c([N+](=O)[O-])cc1C | 26.1%
O=C1/C(=C\c2ccc(-c3ccccc3Cl)o2)SC(=S)N1Cc1ccccc1 | 10%
Oc1ccc(/C=N/Nc2nc3ccccc3s2)c(O)c1 | 11.1%
O=C1NC(=Nc2ccc(O)cc2)S/C1=C\c1ccc(Cl)cc1 | 0.3%
O=C(COc1ccccc1F)Nc1nc(-c2cccs2)c(NC(=O)c2ccccc2)s1 | 14.6%
O=C1C(C=NCc2ccc(Cl)c(Cl)c2)=C(O)c2ccccc21 | 2.5%
CN(c1ccccc1)c1ccc(C=C2C(=O)NC(=O)NC2=O)cc1 | 19.6%
CCCOc1ccc(C2=NNC(=O)CC2)cc1 | 3.6%
O=C(Nc1cccnc1)c1ccc(-c2ccccc2[N+](=O)[O-])o1 | 48.4%
CC(C)OC(=O)c1ccc(NC(=O)c2cccc(Br)c2)cc1 | 69.2%
Cc1cccc(-n2c(C)cc(C=C3C(=O)c4ccccc4C3=O)c2C)c1 | 138%
COc1ccc(OC)c(/C=C2N=C(/C=C/c3ccccc3)OC/2=O)c1 | 9.6%
Cc1cc(OCC(O)CNC(C)C)cc(C)c1Cl (stereo unspecified) | 3.1%
COc1cc(/C=N/NC(=O)/C(=C\C=C\c2ccccc2)NC(=O)c2ccccc2)cc(OC)c1O | -2.3%
CCc1cccc(C)c1NC1C=CS(=O)(=O)C1 (stereo unspecified) | 52.3%
CN(C)c1cccc2c(C(NS(=O)(=O)c3ccccc3)C(Cl)(Cl)Cl)ccc(N(C)C)c12 (stereo unspecified) | 144%
COC(=O)CSc1nnc2n(-c3ccc(OC)cc3)c(=O)c3c4c(sc3n12)CCCC4 | 5.6%
COc1ccc(/C=C2/SC(=Nc3ccc(F)cc3)NC2=O)c(OC)c1 | 11.6%
Brc1ccc2c(c1)Nc1nc3nonc3nc1N2 | 3.9%

Structure (SMILES) | displacement
COc1ccc(N2C(=O)NC(=O)/C(=C/c3cccc(OCc4ccccc4F)c3)C2=O)cc1 | 0.1%
COc1ccccc1N1C(=O)C2C(C1=O)C1C=CC2C12CC2 (stereo unspecified) | 15.1%
N#CC(C#N)=Cc1ccc(-c2cc(Cl)ccc2Cl)o1 | 93.5%
CCOC(=O)c1sc(NC(=O)COc2ccc(Cl)cc2C)c(C(=O)OCC)c1C | -5.1%
COc1cc(/C=N/N2C(=O)C3C4C=CC(CC4)C3C2=O)cc(I)c1O (stereo unspecified) | 3.3%
COc1cc(NC(=O)c2ccc(-c3ccc(Br)cc3)o2)ccc1NC(=O)c1ccco1 | 158%
N#CC(C#N)=Cc1cn(-c2ccccc2)nc1-c1ccc(-c2ccc([N+](=O)[O-])cc2)o1 | -5.9%
Cc1ccc(/C=C/C(=O)Nc2ccc([N+](=O)[O-])cc2)o1 | 11.8%
O=C1C2=C(Nc3ccccc3SC2c2ccc([N+](=O)[O-])cc2)c2ccccc21 (stereo unspecified) | -6%
Cc1nc2ccccc2n1C(=O)c1ccco1 | -3.1%
COc1ccc(Cl)cc1NC(=O)C1=C(C)NC(=O)NC1c1cccc2ccccc12 (stereo unspecified) | 15.4%
COC(=O)c1ccccc1NC(=O)c1cnn2c(C(F)(F)F)cc(-c3ccccc3)nc12 | 11.9%
COc1ccc(C=C2C(=O)c3ccccc3C2=O)c(O)c1 | 18.4%
O=c1[nH]cc(N=Cc2ccccc2)c(=O)[nH]1 | -2.8%
CC(=O)NC1=NC(=O)/C(=C\c2ccc(C)o2)S1 | 96%
Cc1ccc(-c2[nH]n3c(=O)c4c(nc3c2C)CCS4)cc1 | -0.6%
COc1ccc(C2=N/C(=C/c3ccccc3OC)C(=O)N2c2ccccc2)cc1 | 6.4%
O=C(CCCN1C(=O)/C(=C/c2ccccc2)SC1=S)Nc1ccccc1C(=O)O | 2%
O=C(NC(=S)Nc1ccccc1)c1ccccc1 | 4.7%
CCOc1cc(C(=O)Nc2ccc3c(c2)OCCO3)cc(OCC)c1OCC | -7.7%
CCOC(=O)C1=C(C)N=c2s/c(=C\c3ccc(I)cc3)c(=O)n2C1c1ccc(OC)c(OC)c1 (stereo unspecified) | 111%
CNS(=O)(=O)c1ccc(N/C=C(\C=O)c2nc3cc(Cl)ccc3o2)cc1 | 12.6%

Structure (SMILES) | displacement
COc1ccc(CC(=O)Nc2ccc(Br)c(C)c2)cc1 | 7.5%
COc1cc(/C=C(\C#N)c2nc3ccc(C)cc3[nH]2)cc(OC)c1OC(C)=O | -4.6%
CC1(C)CC(=O)c2cnc(NC(=O)Cc3ccc(Cl)cc3)nc2C1 | -0.2%
COc1ccc(/C=C2/C=C(c3ccccc3)OC2=O)cc1 | -15.2%
COc1ccccc1CNC(=O)c1cccc(Cl)c1 | -6.1%
Oc1cc(OCc2ccccc2Cl)ccc1-c1[nH]ncc1-c1ccccc1 | 77.4%
O=C1/C(=C/Nc2ccccc2NS(=O)(=O)c2ccc([N+](=O)[O-])cc2)CCc2ccccc21 | 8.1%
COC(=O)C1=C(C)N(c2ccc(C)cc2)C(=O)/C1=C\c1ccc2c(c1)OCO2 | 107%
O=C(Nc1ccccc1Cl)c1cncc(Br)c1 | 118%
COc1ccccc1NC(=O)CSc1ncn[nH]1 | 2.5%
Cc1ccc2nsnc2c1NC(=O)c1ccc(-c2cccc([N+](=O)[O-])c2)o1 | 105%
CCOc1cc(/C=c2\sc3nc4ccccc4n3c2=O)ccc1OCCOc1ccc(Br)cc1 | 19%
COC(=O)c1ccc(N/C=C\C(=O)c2ccc3c(c2)OCO3)cc1 | 23.7%
COc1ccccc1N1C(=O)NC(=O)/C(=C/c2ccc(OC)c3ccccc23)C1=O | 5.3%
O=C(NC1CCCCCC1)c1cccc(Cl)c1 | 4.5%
O=C1CC(N2CCC(O)CC2)C(=O)N1c1ccc(Cl)cc1 (stereo unspecified) | -4.9%
CCOn1c(=O)c(C)[n+]([O-])c2ccccc21 | 14.9%
CCOC(=O)c1cc2n(c1N(C(C)=O)C(C)=O)-c1ccccc1C2=O | -4.9%
O=C1OC(/C=C/c2ccccc2)=NC/1=C/c1cccc([N+](=O)[O-])c1 | 98.4%
CCOC(=O)C1=C(C)N=c2s/c(=C\c3ccc(Cl)cc3)c(=O)n2C1c1ccc2c(c1)OCO2 (stereo unspecified) | 121%
COc1ccccc1NC(=O)c1cc(-c2cccs2)nc2ccccc12 | -3.7%
N/C(=N\c1nc2ccccc2o1)NC(=O)c1ccc(F)cc1 | 1.4%
